Data as given in PubChem BioAssay.
Values without a mark were called inactive. Calls of active or inactive are those of the source.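 Rule for the calls, unless noted: active = mean inhibition above 46.68%, the untreated control wells mean plus 3 SD; inactive = the rest.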

Assays:
[1] = target: Nuclear receptor coactivator 1 (Homo sapiens) (UniProt Q15788); test: SRC1 coactivator transcriptional activity inhibitors, confirmation, cell-based, luminescence, quadruplicate (AID 588820); conditions: HEK293 GAL4-SRC1 luciferase reporter, at 3.6 µM, hits give high values;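 note: 0% = DMSO wells and 100% = gossypol 36 µM treated wells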
[2] = VP16 transactivation inhibitors, counter-screen for SRC1 inhibitor project, cell-based, luminescence, high throughput (AID 588824; in the data active = inhibition above about 25%); conditions: cell-based VP16 transactivation luciferase luminescence; at 3.6 µM; hits give high values

Sequence of Nuclear receptor coactivator 1 (Homo sapiens) (Q15788 whole entry, looked up, the tested form may be a part): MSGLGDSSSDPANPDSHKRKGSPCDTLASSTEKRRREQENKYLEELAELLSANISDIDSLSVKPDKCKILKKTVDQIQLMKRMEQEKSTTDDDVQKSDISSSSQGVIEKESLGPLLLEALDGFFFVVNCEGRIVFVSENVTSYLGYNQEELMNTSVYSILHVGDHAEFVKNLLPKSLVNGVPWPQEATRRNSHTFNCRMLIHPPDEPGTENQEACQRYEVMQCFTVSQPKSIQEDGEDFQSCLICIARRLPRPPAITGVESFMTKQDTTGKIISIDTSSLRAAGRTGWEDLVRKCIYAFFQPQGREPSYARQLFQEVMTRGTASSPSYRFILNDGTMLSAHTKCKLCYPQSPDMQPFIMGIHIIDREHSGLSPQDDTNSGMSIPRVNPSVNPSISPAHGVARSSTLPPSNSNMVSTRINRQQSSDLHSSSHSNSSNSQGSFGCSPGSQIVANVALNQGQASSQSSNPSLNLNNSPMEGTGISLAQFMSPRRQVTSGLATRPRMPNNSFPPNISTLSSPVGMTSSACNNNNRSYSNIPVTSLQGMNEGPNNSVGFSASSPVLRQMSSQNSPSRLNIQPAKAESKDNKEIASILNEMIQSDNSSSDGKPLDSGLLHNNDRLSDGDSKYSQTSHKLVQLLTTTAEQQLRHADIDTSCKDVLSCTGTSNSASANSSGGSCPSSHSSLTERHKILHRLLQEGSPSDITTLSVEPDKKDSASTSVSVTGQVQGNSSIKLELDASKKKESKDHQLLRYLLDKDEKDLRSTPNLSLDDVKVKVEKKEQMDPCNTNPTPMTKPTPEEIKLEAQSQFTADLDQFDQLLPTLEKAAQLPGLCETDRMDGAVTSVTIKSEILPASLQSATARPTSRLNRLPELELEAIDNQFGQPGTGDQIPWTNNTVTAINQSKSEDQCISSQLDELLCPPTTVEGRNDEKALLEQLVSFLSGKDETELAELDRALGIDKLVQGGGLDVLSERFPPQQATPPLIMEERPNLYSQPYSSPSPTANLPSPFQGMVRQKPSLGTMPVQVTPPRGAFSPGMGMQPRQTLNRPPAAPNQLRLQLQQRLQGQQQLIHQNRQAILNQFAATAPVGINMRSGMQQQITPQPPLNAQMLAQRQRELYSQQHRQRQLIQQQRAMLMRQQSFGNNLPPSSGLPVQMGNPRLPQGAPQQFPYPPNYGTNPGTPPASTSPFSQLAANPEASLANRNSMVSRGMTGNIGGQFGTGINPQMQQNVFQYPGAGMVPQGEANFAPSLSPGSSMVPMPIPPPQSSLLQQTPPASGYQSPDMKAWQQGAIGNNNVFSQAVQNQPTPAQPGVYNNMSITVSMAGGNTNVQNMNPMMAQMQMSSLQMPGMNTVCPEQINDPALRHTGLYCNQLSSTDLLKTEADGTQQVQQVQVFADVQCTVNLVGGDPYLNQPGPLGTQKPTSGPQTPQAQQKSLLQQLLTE

Row | SMILES | inhibition [1] [%] | inhibition [2]
1 | Cc1cc(C)nc(-n2ncc(C#N)c2N)n1 | -18.5 | 5.06%
2 | O=C(c1ccccc1)N1CCN(Cc2ccc3c(c2)OCO3)CC1 | 0.9 | 3.86%
3 | CCN(CC)CCNC(=O)CCN1N=C(c2ccccc2)CCC1=O | -4.6 | -9.8%
4 | Cc1nc(N)c(C#N)c(-c2cccnc2)c1C | 46.4 | 26.5% (active)
5 | Cc1csc2ncnc(NCCc3ccccn3)c12 | -2.8 | 21.8%
6 | CCc1ccc(CNC(=O)C2CCCN(S(=O)(=O)N(CC)c3ccccc3)C2)cc1 (centres undefined) | -39.2 | -3.99%
7 | CC(=O)OCC1OC(n2cc(F)c(=O)[nH]c2=O)C(OC(C)=O)C1OC(C)=O (centres undefined) | 5.02 | 22.9%
8 | CC(=O)Nc1cccc(C(=O)Nc2ccc(S(=O)(=O)NC3=NCCCCC3)cc2)c1 | -23 | -8.18%
9 | COc1cc2c(cc1NC(=O)/C=C/c1cc(OC)c(OC)c(OC)c1)oc1ccccc12 | 3.29 | -2.37%
10 | CCCCCN(C(=O)CCC(=O)OCC(=O)N(CC#N)c1ccccc1)c1c(N)n(CCCC)c(=O)[nH]c1=O | -5.77 | 1.44%
11 | COc1cccc(C(C(=O)NC2CCCC2)N(C(=O)c2ccco2)c2ccc(C(C)=O)cc2)c1OC (centres undefined) | -0.53 | -9.34%
12 | CCOc1ccc(-c2cc(C(=O)Nc3ccc(C)c(NS(C)(=O)=O)c3)[nH]n2)c(C)c1 | -14 | 5.47%
